Source: PubChem BioAssay (NCATS)
Several values for one entry are separate records, joined by “and”; a condition that tells them apart may be missing. Identical values can stand only once. Inconclusive results are not listed. Activity calls are given as the source filed them. Unless noted, calls come from the whole dose curve; as a rule, active = well fitted curve in the direction sought with a large enough effect; inconclusive = small, poorly fitted or top-dose-only effect, or another doubt; inactive = no such curve, though single readings can be large; an effect the other way counts as inactive or inconclusive.

Legend:
[1] = qHTS profiling for inhibitors of Plasmodium falciparum proliferation (AID 504749); note: potency is the fitted concentration of half-maximal effect;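 for activity, negative = inhibition: 0% = DMSO vehicle and full inhibition = artemisinin control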; for all read-outs here: nearly all actives have a fitted effect of over 60% in size; conditions: P. falciparum in erythrocytes, SYBR Green DNA, 72 h; for activity, negative = inhibition: at 28.7 µM (top of the series)
Method in brief: (§1)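 Infected RBCs, 0.3% parasitemia/2.5% Hct final; cpd 72 h, 37 C, 5% CO2; lysis buffer with saponin/triton/SYBR Green I, o/n RT dark; FI 485/535; norm. to artemisinin (0.29 uM) and DMSO.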

3D7 = assay: as above; conditions: P. falciparum in erythrocytes, SYBR Green DNA, 72 h; series mostly up to 28.7 µM
Method in brief: as §1

7G8 = assay: as above; conditions: P. falciparum in erythrocytes, SYBR Green DNA, 72 h; series mostly up to 28.7 µM
Method in brief: as §1

[2] = qHTS Counterscreen for compound interference against the NCATS DSHEA and TCM libraries (AID 1919978); conditions: firefly luciferase detection reagent interference, luminescence;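 note: compounds preincubated with 1 µM D-luciferin or buffer before detection reagent; % of control where 0% means no effect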
Method in brief: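 Firefly luciferase detection reagent was added after compounds (19.5 nM–39.8 uM final) had been incubated 15 min at room temperature with 1 uM D-luciferin or with 100 mM phosphate buffer alone. Luminescence was read after 30 min at room temperature.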

[3] = Dual reporter qHTS for agonist of Pregnane X Receptor (hPXR) against the NCATS DSHEA and TCM libraries: Fluorescence readout (AID 1920058); conditions: PXR dual reporter cells; series mostly up to 40 µM; note: 0% is about no effect
Method in brief: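 hPXR-Luc HepG2 cells, 2000/well in charcoal-stripped serum, attached 5 h, dosed for ~24 h at 37 °C. Fluorescence read is CellTiter-Fluor viability (Ex/Em 405/540 nm); rifampicin positive, tetraoctyl ammonium bromide (92 µM) cytotoxicity controls.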

[4] = biological target: Nuclear receptor subfamily 1 group I member 2 (Homo sapiens) (UniProt O75469); assay: Dual reporter qHTS for agonist of Pregnane X Receptor (hPXR) against the NCATS DSHEA and TCM libraries: Luminescence readout (AID 1920059); conditions: hPXR dual reporter cells, luciferase luminescence agonist; series mostly up to 40 µM; note: 0% is about no effect
Method in brief: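 Luminescent PXR reporter read (ONE-Glo) after a CellTiter-Fluor viability read, following 24 h, 37C treatment of HepG2 cells stably carrying hPXR-Luc.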

[5] = biological target: Nuclear receptor subfamily 1 group I member 2 (Homo sapiens) (UniProt O75469); assay: Dual reporter qHTS for antagonist of Pregnane X Receptor (hPXR) against the NCATS DSHEA and TCM libraries: Luminescence Readout (AID 1920060); conditions: hPXR dual reporter cells, luciferase luminescence, antagonist mode; series mostly up to 40 µM;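 note: HepG2 cells carrying hPXR luciferase reporter stimulated with rifampicin at 2 µM; 0% is about no effect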
Method in brief: (§2)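 Antagonist mode: rifampicin 2 uM final co-added with compounds to hPXR-LucHepG2 cells for 24 h at 37C. Viability by CellTiter-Fluor, Ex/Em 405/540 nm, 1 h; reporter by ONE-Glo luminescence.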

[6] = Dual reporter qHTS for antagonist of Pregnane X Receptor (hPXR) against the NCATS DSHEA and TCM libraries: Fluorescence Readout (AID 1920061); conditions: PXR dual reporter cells, antagonist mode; series mostly up to 40 µM; note: 0% is about no effect
Method in brief: as §2

AA1029 = assay: qHTS profiling for inhibitors of Plasmodium falciparum proliferation (AID 504749); note: nearly all actives have a fitted effect of over 60% in size; note: potency is the fitted concentration of half-maximal effect;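 for activity, negative = inhibition: 0% = DMSO vehicle and full inhibition = artemisinin control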; conditions: P. falciparum in erythrocytes, SYBR Green DNA, 72 h; series mostly up to 28.7 µM
Method in brief: as §1

[7] = qHTS drug screen for cell cycle checkpoint inhibitors in PARPi-resistant BRCA-mutant ovarian cancer cell lines. (AID 1963452; calls by dose curve); conditions: PEO1/OlaR viability, CellTiter-Glo luminescence, 96 h, stronger effect = lower value
Method in brief: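 PEO1, PEO4 and PEO1/OlaR ovarian cancer cells, 600 per well, exposed 96 h at 37C to a dilution series. Viability read by CellTiter-Glo luminescence, normalized to DMSO and empty wells; activity summarized as Z-AUC.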

[8] = measured here: PEO1 parental Z-AUC

Chain of Nuclear receptor subfamily 1 group I member 2 (Homo sapiens) (O75469 whole entry, looked up): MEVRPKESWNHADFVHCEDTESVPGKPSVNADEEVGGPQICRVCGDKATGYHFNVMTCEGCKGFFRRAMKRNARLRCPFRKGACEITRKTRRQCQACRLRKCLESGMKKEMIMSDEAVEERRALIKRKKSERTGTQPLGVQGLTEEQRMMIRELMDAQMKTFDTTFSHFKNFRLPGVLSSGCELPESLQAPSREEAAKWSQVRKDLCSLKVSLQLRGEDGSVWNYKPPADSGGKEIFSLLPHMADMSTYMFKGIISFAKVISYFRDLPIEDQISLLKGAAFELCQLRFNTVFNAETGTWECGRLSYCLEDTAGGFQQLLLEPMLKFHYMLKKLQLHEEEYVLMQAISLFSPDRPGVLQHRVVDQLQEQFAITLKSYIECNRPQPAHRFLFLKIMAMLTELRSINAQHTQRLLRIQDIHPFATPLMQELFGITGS

In the case of `CCOC(CN1CCN(CC(C)C(=O)c2ccccc2)CC1)c1ccccc1` (stereo not drawn), the activity, negative = inhibition ([1]; parasite line A) was 2.77% (inactive), the activity, negative = inhibition ([1]; parasite line B) was 3.94% (inactive) and the Potency (3D7) was “inactive”. The Potency (7G8) was 11.2 µM (active).
With `CCN(CC)CCNC(C(=O)OCCC(C)C)c1ccccc1` (stereo not drawn) the activity, negative = inhibition ([1]; parasite line A) was 6.18% (inactive), the activity, negative = inhibition ([1]; parasite line B) was 14.1% (inactive) and the Potency (3D7) was “inactive”. For the same compound, the Potency (7G8) was 12.6 µM (active).
In the case of `O=C(O)c1ccccc1O`, the max response [2] was -0.219% (inactive), the outcome [3] was “inactive” and the outcome [4] was “inactive”. The outcome [5] was “inactive”, the outcome [6] was “inactive” and the activity, negative = inhibition ([1]; parasite line A) was 0.135% (inactive). The activity, negative = inhibition ([1]; parasite line B) was 11.3% (inactive), the Potency (3D7) was “inactive” and the Potency (7G8) was “inactive”. The Potency (AA1029) was “inactive”.
In the case of `CC(=O)OCC(=O)[C@@]1(O)CC[C@H]2[C@@H]3CCC4=CC(=O)CC[C@]4(C)[C@H]3C(=O)C[C@@]21C`, the Z-AUC [7] was -1.11 (inactive), the Z-AUC [7, 8] was -0.142 and the Z-AUC ([7]; measured here: PEO4 Z-AUC) was -0.613.
In the case of `CNCCC(Oc1ccc(C(F)(F)F)cc1)c1ccccc1` (stereo not drawn), the activity, negative = inhibition ([1]; parasite line A) was -5.44% (inactive), the activity, negative = inhibition ([1]; parasite line B) was -9.25% (inactive) and the Potency (3D7) was “inactive”. The Potency (7G8) was 11.2 µM (active).
For `OC[C@H]1O[C@@H](O[C@@H]2[C@@H](CO)O[C@](O)(CO)[C@H]2O)[C@H](O)[C@@H](O)[C@H]1O`, the Z-AUC [7] was -0.433 (inactive), the Z-AUC [7, 8] was -0.31 and the Z-AUC ([7]; measured here: PEO4 Z-AUC) was -0.255.
In the case of `CN(C)CCN(Cc1ccccc1)c1ccccn1`, the activity, negative = inhibition ([1]; parasite line A) was -2.14% (inactive), the activity, negative = inhibition ([1]; parasite line B) was 9.22% (inactive) and the Potency (3D7) was “inactive”. For the same compound, the Potency (7G8) was “inactive”.
For `CCN(CC)CCNC(=O)c1c(C)[nH]c(/C=C2\C(=O)Nc3ccc(F)cc32)c1C`, the Z-AUC [7] was -0.535 (inactive), the Z-AUC [7, 8] was -0.162 and the Z-AUC ([7]; measured here: PEO4 Z-AUC) was -0.0779. The Potency ([1]; parasite line A) was 6.31 µM (active), the Potency ([1]; parasite line B) was 8.91 µM (active) and the Potency (3D7) was 8.91 µM (active). The Potency (7G8) was 3.98 µM (active) and the Potency (AA1029) was 8.91 µM (active).
For `NC(=O)c1ncn([C@@H]2O[C@H](CO)[C@@H](O)[C@H]2O)c1N`, the Z-AUC [7] was -0.269 (inactive), the Z-AUC [7, 8] was -0.745 and the Z-AUC ([7]; measured here: PEO4 Z-AUC) was -0.555.
In the case of `CN1CCN(C2Cc3ccccc3Sc3ccc(Cl)cc32)CC1` (stereo not drawn), the activity, negative = inhibition ([1]; parasite line A) was -18.4% (inactive), the activity, negative = inhibition ([1]; parasite line B) was -6.83% (inactive) and the Potency (3D7) was “inactive”. The Potency (7G8) was 8.91 µM (active).
In the case of `O=C1Nc2ccc(Cl)cc2[C@@](C#CC2CC2)(C(F)(F)F)O1`, the Z-AUC [7] was -0.995 (inactive) and -0.662 (inactive), the Z-AUC [7, 8] was -0.432 and 0.539 and the Z-AUC ([7]; measured here: PEO4 Z-AUC) was -0.62 and -0.612.
For `C[C@H]1O[C@@H](n2cc(F)c(=O)[nH]c2=O)[C@H](O)[C@@H]1O`, the Z-AUC [7] was 0.97 (inactive), the Z-AUC [7, 8] was 1.13 and the Z-AUC ([7]; measured here: PEO4 Z-AUC) was 1.52. The activity, negative = inhibition ([1]; parasite line A) was 3.03% (inactive), the activity, negative = inhibition ([1]; parasite line B) was 4.84% (inactive) and the Potency (3D7) was “inactive”. For the same compound, the Potency (7G8) was “inactive” and the Potency (AA1029) was “inactive”.
With `CNC(=O)Oc1ccc2c(c1)[C@]1(C)CCN(C)[C@@H]1N2C` the Potency ([1]; parasite line A) was 1.58 µM (active), the Potency ([1]; parasite line B) was 2 µM (active) and the Potency (3D7) was 3.55 µM (active). For the same compound, the Potency (7G8) was 2.24 µM (active).
In the case of `Nc1ncnc2c1ncn2[C@@H]1O[C@H](CO)[C@@H](O)[C@H]1O`, the Z-AUC [7] was 0.682 (inactive), the Z-AUC [7, 8] was 0.71 and the Z-AUC ([7]; measured here: PEO4 Z-AUC) was 1.16. For the same compound, the activity, negative = inhibition ([1]; parasite line A) was 7.65% (inactive), the activity, negative = inhibition ([1]; parasite line B) was 2.17% (inactive) and the Potency (3D7) was “inactive”. The Potency (7G8) was “inactive” and the Potency (AA1029) was “inactive”.
In the case of `CN(N=O)C(=O)N[C@@H]1[C@@H](O)[C@H](O)[C@@H](CO)O[C@@H]1O`, the Z-AUC [7] was 1.08 (inactive), the Z-AUC [7, 8] was 0.655 and the Z-AUC ([7]; measured here: PEO4 Z-AUC) was 0.737.
